Source: PubChem BioAssay (Broad Institute)
CD40 NFkB inh = CD40 pathway inhibition in BL2 cells; BL2 NF-kB luciferase reporter, CD40L-induced, 4 h; inhibition, % at 10 µM; 0.94% of 83,000 active; AID 1053188;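 active = mean inhibition of at least 50% with a set share of replicates also reaching that level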;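 note: 0% = neutral control wells and 100% = IKK inhibitor VII at 50 µM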
The depositor's hits bear a star; [ ] = another dose, or the depositor's remark. Many of the other results were omitted from the sample, so hits are more common in it than they were.

Results for O=C1c2ccccc2S(=O)(=O)N1Cc1nc2ccccc2s1 ?
CD40 NFkB inh: 70*

What do the screens show for `O=C(C[C@H]1C[C@H]2c3cc(NC(=O)c4ccc5c(c4)OCO5)ccc3O[C@H]2[C@H](CO)O1)NCC(F)(F)F`?
CD40 NFkB inh: 5[25 µM]

Results for CS(=O)(=O)N1C2CN(CC(F)(F)F)CC1C2c1ccc(Br)cc1 (stereo unspecified) ?
CD40 NFkB inh: -7

What do the screens show for `CN1C(=O)c2cc(NC(=O)C3CC3)ccc2OC[C@H]2O[C@@H](CC(=O)NCC3CCCCC3)CC[C@H]21`?
CD40 NFkB inh: 19

Results for COc1cccc(-c2ccc3c(c2)[C@@H]2[C@@H](CCN2C(=O)c2ccc(F)cc2)[C@H](CO)N3)c1 ?
CD40 NFkB inh: -7[25 µM]

What do the screens show for `Cc1noc(C)c1CSCC(=O)N(C)CC(=O)Nc1ccc(Cl)c(Cl)c1`?
CD40 NFkB inh: -3

Results for CCCNC(=O)N1[C@H](CO)[C@H](c2ccc(/C=C/c3ccccc3)cc2)[C@@H]1C#N ?
CD40 NFkB inh: 66*[25 µM]

What do the screens show for `CC(C)NC(=O)N1[C@H](CO)[C@H](c2ccc(C#CC3CCCC3)cc2)[C@@H]1C#N`?
CD40 NFkB inh: -20

How did CCCCC#Cc1nc(NC)c2ncn(C3OC(CO)C(O)C3O)c2n1 (stereo unspecified) do in these assays?
CD40 NFkB inh: -4[25 µM]

Results for CO[C@@H]1CC[C@H]2CCN(C)C(=O)[C@H](C)CN(C)C(=O)c3cc(C#N)ccc3OC[C@H]1O2 ?
CD40 NFkB inh: -2[25 µM]

How did CC(=O)N1C2CN(CC(F)(F)F)CC1C2c1ccc(Br)cc1 (stereo unspecified) do in these assays?
CD40 NFkB inh: 8

What do the screens show for `N#C[C@@H]1[C@H](c2ccc(C#CC3CCCCC3)cc2)[C@@H](CO)N1C(=O)Nc1ccc(F)cc1`?
CD40 NFkB inh: 77*[25 µM]

Results for N#C[C@H]1[C@H](c2ccccc2)[C@@H](CO)N1C(=O)Nc1cccc(F)c1 ?
CD40 NFkB inh: -10[25 µM]

Results for COc1ccc(OCc2ccc(C(=O)N3CCOCC3)cc2)cc1 ?
CD40 NFkB inh: -23

Results for CC(=O)N1[C@@H]2CN(C(=O)NC(C)C)C[C@H]1C2c1ccc(Br)cc1 (stereo partly specified) ?
CD40 NFkB inh: -41

How did CN(C)C(=O)c1ccc(-c2ccc(C3[C@@H]4CN(C(=O)C5CCCC5)C[C@H]3N4)cc2)cc1 (stereo partly specified) do in these assays?
CD40 NFkB inh: 9

What do the screens show for `C[C@H](CO)N1C[C@H](C)[C@H](CN(C)C(=O)c2ccncc2)OCCCC[C@H](C)Oc2ccc(NS(=O)(=O)c3cccs3)cc2C1=O`?
CD40 NFkB inh: -12[25 µM]

Results for CO[C@@H]1CN(C)C(=O)c2cc(NC(=O)C3CCOCC3)ccc2OC[C@@H](C)N(C(=O)Nc2ccc(C(F)(F)F)cc2)C[C@H]1C ?
CD40 NFkB inh: 9[25 µM]

How did C[C@H]1CC=CC[C@H](c2ccc3c(c2)OCO3)NC(=O)[C@H](C)N(C)C(=O)c2ccccc2O1 (mixture of isomers) do in these assays?
CD40 NFkB inh: 11[25 µM]

Results for O=C(NCC1CCCCC1)[C@@H]1[C@@H](CO)[C@@H]2Cn3c(cccc3=O)[C@@H]2N1C(=O)CC1CC1 ?
CD40 NFkB inh: 6[25 µM]

Results for O=C(c1cccc(OCc2ccccc2)c1)N1CCOCC1 ?
CD40 NFkB inh: -8

What do the screens show for `NC(=S)NN=Cc1c[nH]c2nccnc12`?
CD40 NFkB inh: 67*

How did C[C@H](CO)N1C[C@H](C)[C@@H](CN(C)Cc2ccc(Oc3ccccc3)cc2)Oc2c(NC(=O)c3ccncc3)cccc2C1=O do in these assays?
CD40 NFkB inh: 34

What do the screens show for `CN(C)C(=O)C[C@H]1C[C@@H]2c3cc(NC(=O)Nc4ccc(F)cc4)ccc3O[C@@H]2[C@H](CO)O1`?
CD40 NFkB inh: -4[25 µM]

How did C[C@H]1CN([C@@H](C)CO)C(=O)c2c(c3ccccc3n2C)-c2ccccc2CO[C@@H]1CN(C)S(=O)(=O)c1cn(C)cn1 do in these assays?
CD40 NFkB inh: 6[25 µM]

How did O=C(C1CCCC1)N1CC(=O)N2[C@@H](CO)[C@H](c3ccc(C#CCc4ccccc4)cc3)[C@@H]2C1 do in these assays?
CD40 NFkB inh: 93*

Results for O=C(C[C@H]1C[C@H]2c3cc(NC(=O)NC4CCCCC4)ccc3O[C@H]2[C@H](CO)O1)NC1CCCC1 ?
CD40 NFkB inh: -6

What do the screens show for `COC(=O)CNC(=O)c1cccc(Cl)c1`?
CD40 NFkB inh: 13

How did CCC(=O)N1[C@H](CO)[C@@H](c2ccc(C3=CCCC3)cc2)[C@@H]1CNC(=O)CN(C)C do in these assays?
CD40 NFkB inh: 4

What do the screens show for `O=C1CCC(C(=O)OCC(=O)c2ccccc2)N1` (stereo unspecified)?
CD40 NFkB inh: 11

What do the screens show for `CCC(=O)N1[C@@H]2c3ccc(-c4ccncc4)c(=O)n3C[C@H]1[C@H](CO)[C@H]2C(=O)N1CCc2ccccc2C1`?
CD40 NFkB inh: 5[25 µM]

What do the screens show for `CC(=NNC(=S)Nc1ccc(C)cc1)c1ccccn1`?
CD40 NFkB inh: 77*

What do the screens show for `CC1C=NC(S(=O)(=O)N2CC[C@@H]3[C@H](CO)N(C)c4ccc(C#Cc5cccnc5)cc4[C@@H]32)=N1` (stereo partly specified)?
CD40 NFkB inh: -9[25 µM]

What do the screens show for `CC(C)NC(=O)N(C)C[C@@H]1Oc2ccc(N(C)C)cc2CC(=O)N(C)C[C@@H]1C`?
CD40 NFkB inh: 4

How did CCNC(=O)C[C@H]1CC[C@H]2[C@H](COc3ccc(NC(=O)c4cccc(OC)c4)cc3C(=O)N2C)O1 do in these assays?
CD40 NFkB inh: -6

How did C[C@@H]1CN([C@@H](C)CO)C(=O)c2c(c3ccccc3n2C)-c2ccccc2CO[C@H]1CN(C)Cc1ccccc1C(F)(F)F do in these assays?
CD40 NFkB inh: 14[25 µM]

How did N#C[C@@H]1[C@@H](c2ccc(C#CC3(O)CCCC3)cc2)[C@@H](CO)N1C(=O)C1CC1 do in these assays?
CD40 NFkB inh: 9

How did CCN(CC(=O)Nc1ccc(NC(C)=O)cc1)C(=O)C1CCCN(C(=O)c2ccc(Cl)cc2)C1 (stereo unspecified) do in these assays?
CD40 NFkB inh: 28*

What do the screens show for `C[C@H]1CN([C@@H](C)CO)C(=O)c2c(c3ccccc3n2C)-c2ccccc2CO[C@@H]1CN(C)C(=O)Nc1cccc(C(F)(F)F)c1`?
CD40 NFkB inh: 64*[25 µM]

How did CN(C)C(=O)c1ccc(-c2ccc3c(c2)[C@@H]2[C@@H](CCN2C(=O)C2CCCCC2)[C@@H](CO)N3C)cc1 do in these assays?
CD40 NFkB inh: -4

Results for CN(C)C(=O)[C@H]1[C@H](CO)[C@H]2Cn3c(ccc(C4=CCCC4)c3=O)[C@H]2N1C(=O)Cc1cccnc1 ?
CD40 NFkB inh: -2[25 µM]

Results for Cc1nc(Nc2nc3ccccc3o2)nc(C)c1C(=O)Nc1ccc(F)cc1 ?
CD40 NFkB inh: -6

How did CC(=O)Nc1ccc2c(c1)CC(=O)N(C)C[C@@H](C)[C@@H](CN(C)C(C)=O)O2 do in these assays?
CD40 NFkB inh: -3

Results for CC(=O)c1cccc(NC(=O)N2CCCc3ccccc32)c1 ?
CD40 NFkB inh: -23

How did Cc1noc(C)c1NC(=O)N(C)C[C@@H]1OCc2ccccc2-c2c(n(C)c3ccccc23)C(=O)N([C@@H](C)CO)C[C@H]1C do in these assays?
CD40 NFkB inh: -12[25 µM]

What do the screens show for `C=C1C(=O)OC2C1CCC(C)C1C=CC(=O)C12C` (stereo unspecified)?
CD40 NFkB inh: 25

Results for C[C@@H](O)C#Cc1ccc([C@@H]2[C@H]3CN(CC4CC4)CCCCN3[C@H]2CO)cc1 ?
CD40 NFkB inh: -11[25 µM]

How did O=C(OCC(=O)N1CCN(c2ccccc2)CC1)c1ccccc1OC(F)F do in these assays?
CD40 NFkB inh: -11

What do the screens show for `O=C(c1ccc([N+](=O)[O-])o1)N1CCN(c2nc3c(Cl)cccc3s2)CC1`?
CD40 NFkB inh: 14

How did COc1cc(C=NOC(=O)Nc2ccccc2)cc(OC)c1OC do in these assays?
CD40 NFkB inh: -26

Results for Cc1ccc(O)c(N=Nc2ccccc2)n1 ?
CD40 NFkB inh: 55*[25 µM]

How did O=C(Nn1cnnc1)c1cc2c(s1)CCCC2 do in these assays?
CD40 NFkB inh: -1

How did CN(C)C(=O)c1cccc(-c2ccccc2[C@H]2[C@@H](C#N)N(C(=O)C3CCCC3)[C@H]2CO)c1 do in these assays?
CD40 NFkB inh: 12

How did NS(=O)(=O)c1ccc(N/N=C/c2ccccn2)c([N+](=O)[O-])c1 do in these assays?
CD40 NFkB inh: 2
